Results from PubChem BioAssay (NCI).
Compounds without any hit were thinned out: in the full panel of roughly 83,000, 20% have a hit.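 Interpretation: 100, growth as untreated; towards 0, rising growth inhibition; 0, no net growth; 0 to -100, cell death. Compounds scoring below 10 were considered active.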 Values without a mark were called inactive. The source made the active and inactive calls.

The compounds below were run on SW-620 colon (assay: NCI-60 one-dose screen, 48 h (100 = growth as untreated, 0 = no growth, -100 = all killed)). Settings: 10 µM unless noted.

| SMILES | growth |
| --- | --- |
| O=C(Nc1ccccc1)Oc1cccc2cccnc12 | 48.2% |
| O=c1[nH]c(-c2ccccn2)nc2sc3c(c12)CCCCCC3 | 25% |
| CC(=O)N(CC(O)CO)c1c(I)c(C(=O)NCCO)c(I)c(C(=O)NCC(O)CO)c1I (stereo unspecified) | 109% |
| COc1ccc(-c2nc3sc(C)nn3c2-c2nc3cc(C)c(C)cc3[nH]2)cc1 | 98.5% |
| O=C(C[Si](CC(=O)c1cccc(C(F)(F)F)c1)CC(=O)c1cccc(C(F)(F)F)c1)c1cccc(C(F)(F)F)c1 | 35% |
| Cc1ccc(C2SCC(=O)N2NC(=O)c2[nH]c3ccc(F)cc3c2-c2ccccc2)cc1 (stereo unspecified) | 102% |
| CCCCCCCCCCCCSC1=CC(=O)C=CC1=O | 109% |
| O=C1/C(=C/c2ccc(Oc3ccccc3)cc2)N=C(c2ccccc2)N1CCc1cccs1 | 80.1% |
| FC(F)(F)c1cc(CNc2ncc(Br)c(Cl)n2)cc(C(F)(F)F)c1 | 105% |
| COc1cc(CNCCCN2C(=O)c3ccc4c5c(ccc(c35)C2=O)C(=O)N(CCCNCc2cc(OC)c(OC)c(OC)c2)C4=O)cc(OC)c1OC | -69.8% (active) |
| CCCCc1ccc(C(O)(CCN2CC3CCC(CC3)C2)c2ccccc2)cc1 (stereo unspecified) | 95.7% |
| CC(C)NCC(O)COc1ccc(CCOCC2CC2)cc1 (stereo unspecified) | 102% |
| O=C(O)CCN1CCN(c2cccc(Cl)c2)CC1 | 107% |
| CCCCC(CCCC)(S(=O)(=O)CC)S(=O)(=O)CC | 102% |
| COc1ccc(/C=C2\CN(Cc3cn(CCCNc4ccnc5cc(Cl)ccc45)nn3)C/C(=C\c3ccc(OC)cc3)C2=O)cc1 | 46.4% |
| Cn1c2c(cc(S(=O)(=O)c3ccccc3)c1=O)CCc1c-2cnn1-c1cccc(Cl)c1 | 110% |
| CCOc1ccc(-c2cnnn2-c2nonc2-n2cccc2)cc1 | 21.7% |

| SMILES | growth |
| --- | --- |
| COc1ccc(-c2csc3c2-n2cccc2C3=O)cc1O | 20.2% |
| O=C1OCC2=C1C(c1ccc3c(c1)OCO3)CC(=O)N2c1cccc(Cl)c1 (stereo unspecified) | 105% |
| COc1cc2nc(N3CCC[C@H](NC4=CC(=O)c5ccccc5C4=O)C3)nc(N)c2cc1OC | -45.1% (active) |
| CC1SC(c2ccc(Cl)cc2)N(CCc2cccs2)C1=O (stereo unspecified) | 12.4% |
| C[C@@H](Oc1cc(-c2cnn(C3CC4(CNC4)C3)c2)cnc1N)c1c(Cl)ccc(F)c1Cl | 23.8% |
| Cc1nn(-c2ccccc2)c2nc3nc4c(c(N)c3c(-c3ccc(Cl)cc3)c12)CCC4 | 50.8% |
| COc1ncnc2c1ncn2C/C(Br)=C(\Br)CCl | -73.6% (active) |
| CCOC(=O)C(CC(c1ccccc1)N1CCCCC1)[N+](=O)[O-] (stereo unspecified) | 84.9% |
| O=c1nc(NO)[nH]c(=O)n1Cc1ccc(F)cc1 | 101% |
| Cn1cc(C(=O)NCCC(=N)N)cc1NC(=O)CN=C(N)N | 106% |
| Cc1cc(=O)c2c(C)ccc(C)c2[nH]1 | 104% |
| O=c1onc(-c2ccccc2)c2ccccc12 | 103% |
| O=C1C(Cl)=C(NCCCN2CCOCC2)C(=O)c2ccccc21 | 79.2% |
| CCCCc1ccc(NC(=O)C(F)(F)F)cc1 | 101% |
| O=C1CC(c2ccsc2)c2snc(-c3ccc(Cl)cc3)c2N1 (stereo unspecified) | 33.4% |
| COc1ccc2nc(-n3nc(C)cc3C)c(-n3nc(C)cc3C)nc2c1 | 107% |

Each compound was assayed on MCF7 breast in the same assay as above. Settings: 10 µM unless noted.

| SMILES | growth |
| --- | --- |
| O=c1[nH]c(-c2ccccn2)nc2sc3c(c12)CCCCCC3 | 29.6% |
| CC(=O)N(CC(O)CO)c1c(I)c(C(=O)NCCO)c(I)c(C(=O)NCC(O)CO)c1I (stereo unspecified) | 104% |
| COc1ccc(-c2nc3sc(C)nn3c2-c2nc3cc(C)c(C)cc3[nH]2)cc1 | 88.6% |
| O=C(C[Si](CC(=O)c1cccc(C(F)(F)F)c1)CC(=O)c1cccc(C(F)(F)F)c1)c1cccc(C(F)(F)F)c1 | 86.3% |
| Cc1ccc(C2SCC(=O)N2NC(=O)c2[nH]c3ccc(F)cc3c2-c2ccccc2)cc1 (stereo unspecified) | 93.1% |
| CCCCCCCCCCCCSC1=CC(=O)C=CC1=O | 68.9% |
| O=C1/C(=C/c2ccc(Oc3ccccc3)cc2)N=C(c2ccccc2)N1CCc1cccs1 | 81.8% |
| COc1ccc(Nc2[nH]n(C3=Nc4ccccc4Sc4ccccc43)c(=O)c2C#N)cc1 | 30.7% |
| COc1cc(CNCCCN2C(=O)c3ccc4c5c(ccc(c35)C2=O)C(=O)N(CCCNCc2cc(OC)c(OC)c(OC)c2)C4=O)cc(OC)c1OC | -58.1% (active) |
| CCCCc1ccc(C(O)(CCN2CC3CCC(CC3)C2)c2ccccc2)cc1 (stereo unspecified) | 95.7% |
| CC(C)NCC(O)COc1ccc(CCOCC2CC2)cc1 (stereo unspecified) | 107% |
| Oc1cccc(Nc2nc(-c3ccccn3)cs2)c1 | 84.1% |
| O=C(O)CCN1CCN(c2cccc(Cl)c2)CC1 | 86.1% |
| CCCCC(CCCC)(S(=O)(=O)CC)S(=O)(=O)CC | 105% |
| COc1ccc(/C=C2\CN(Cc3cn(CCCNc4ccnc5cc(Cl)ccc45)nn3)C/C(=C\c3ccc(OC)cc3)C2=O)cc1 | 43.5% |
| Cn1c2c(cc(S(=O)(=O)c3ccccc3)c1=O)CCc1c-2cnn1-c1cccc(Cl)c1 | 90.4% |
| CCOc1ccc(-c2cnnn2-c2nonc2-n2cccc2)cc1 | 21.9% |

| SMILES | growth |
| --- | --- |
| COc1ccc(-c2csc3c2-n2cccc2C3=O)cc1O | 5.97% (active) |
| COc1cc2nc(N3CCC[C@H](NC4=CC(=O)c5ccccc5C4=O)C3)nc(N)c2cc1OC | -77.3% (active) |
| CC1SC(c2ccc(Cl)cc2)N(CCc2cccs2)C1=O (stereo unspecified) | 2.74% (active) |
| C[C@@H](Oc1cc(-c2cnn(C3CC4(CNC4)C3)c2)cnc1N)c1c(Cl)ccc(F)c1Cl | 9.06% (active) |
| Cc1nn(-c2ccccc2)c2nc3nc4c(c(N)c3c(-c3ccc(Cl)cc3)c12)CCC4 | 87.5% |
| COc1ncnc2c1ncn2C/C(Br)=C(\Br)CCl | 0.237% (active) |
| CCOC(=O)C(CC(c1ccccc1)N1CCCCC1)[N+](=O)[O-] (stereo unspecified) | 63.3% |
| O=c1nc(NO)[nH]c(=O)n1Cc1ccc(F)cc1 | 94.3% |
| CCN(CC)CCCNc1ccc(C)c2sc3ccccc3c(=O)c12 | -67.1% (active) |
| Cc1cc(=O)c2c(C)ccc(C)c2[nH]1 | 93.5% |
| COc1ccc(OC2=C(C#N)C(=N)N3c4ccccc4Sc4ccccc4C3N2)cc1 (stereo unspecified) | 95.6% |
| O=c1onc(-c2ccccc2)c2ccccc12 | 102% |
| O=C1C(Cl)=C(NCCCN2CCOCC2)C(=O)c2ccccc21 | 74.6% |
| CCCCc1ccc(NC(=O)C(F)(F)F)cc1 | 108% |
| O=C1CC(c2ccsc2)c2snc(-c3ccc(Cl)cc3)c2N1 (stereo unspecified) | 7.59% (active) |
| COc1ccc2nc(-n3nc(C)cc3C)c(-n3nc(C)cc3C)nc2c1 | 109% |
